High-throughput results deposited in PubChem by National Center for Advancing Translational Sciences (NCATS).
SARS PLP yeast: qHTS of Yeast-based Assay for SARS-CoV PLP | S. cerevisiae expressing SARS-CoV PLpro, growth rescue | Potency, µM (series often up to 32.9 µM), for inactives: at the highest dose activity, positive = growth rescue, usual class: activators | 330,000 tested, 0.19% active; calls by dose curve; further: 0% is about no effect; nearly all actives have a fitted effect of over 55% in size
Tb PYK inh: qHTS of Trypanosoma Brucei Inhibitors. 410,000 tested, 0.12% active. pyruvate kinase (Trypanosoma brucei), Q57TT1. TbPYK enzyme, Kinase-Glo Plus ATP luminescence, 45 min. Potency, µM (top dose mostly 76.8 µM), without a hit: top-dose activity, negative = inhibition, usual class: inhibitors; further: on the % scale 0 is the no-effect control and ±100 the full control effect; nearly all actives have a fitted effect of over 50% in size
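Luminescence from Kinase-Glo Plus, added after a 45-minute room-temperature reaction, served as the end-point read-out. The enzyme and substrate were preincubated with compound before ADP (130 uM final) initiated turnover. Concentration-effect curves came from normalized qHTS data.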
AmpC inh detg: qHTS Inhibitors of AmpC Beta-Lactamase (assay with detergent); Potency, µM (top dose mostly 114 µM), for the others: at the top dose activity change, negative = inhibition, usual class: inhibitors; AID 485294, 2010; AmpC hydrolysis of nitrocefin, absorbance 480 nm, 0.01% Triton; 370,000 tested, 0.041% active; P00811;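 further: 0% = no-compound wells and -100% = no-enzyme wells; nearly all actives have a fitted effect of over 25% in size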
Target sequence (P00811 whole entry, looked up): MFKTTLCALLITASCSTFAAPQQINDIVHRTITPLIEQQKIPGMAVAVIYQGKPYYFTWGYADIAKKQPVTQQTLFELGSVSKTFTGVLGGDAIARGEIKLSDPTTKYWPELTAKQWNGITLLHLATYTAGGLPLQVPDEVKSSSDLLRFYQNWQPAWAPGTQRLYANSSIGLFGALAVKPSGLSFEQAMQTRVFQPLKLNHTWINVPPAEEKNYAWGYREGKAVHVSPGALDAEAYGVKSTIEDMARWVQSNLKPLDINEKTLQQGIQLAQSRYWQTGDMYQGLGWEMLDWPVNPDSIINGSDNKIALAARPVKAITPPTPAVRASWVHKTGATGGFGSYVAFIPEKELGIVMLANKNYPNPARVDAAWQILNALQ
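AmpC (5.3 nM in the dispensed reagent) in 20 mM phosphate pH 7.0 with 0.01% (detergent screen) or 0.0001% Triton X-100 was preincubated with compounds for 15 min at room temperature. Nitrocefin was then added from an 800 uM solution, and hydrolysis was followed at 480 nm.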
AmpC inh no detg: qHTS Inhibitors of AmpC Beta-Lactamase (assay without detergent) | AmpC nitrocefin hydrolysis, absorbance 480 nm, 0.0001% Triton | Potency, µM (highest dose often 57.1 µM), for the others: at the top dose activity change, negative = inhibition, most hits filed as inhibitors | 330,000 tested, 0.52% active | AID 485341, 2010;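 further: plate controls were no compound for no effect and no enzyme for full effect; nearly all actives have a fitted effect of over 20% in size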
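AmpC (5.3 nM in the dispensed reagent) in 20 mM phosphate pH 7.0 with 0.01% (detergent screen) or 0.0001% Triton X-100 was preincubated with compounds for 15 min at room temperature. Nitrocefin was then added from an 800 uM solution, and hydrolysis was followed at 480 nm.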
RE007 growth inh: qHTS Assay for Inhibitors of the HIV-1 protein Vpr | Potency, µM (top dose mostly 92.2 µM), for the others: at the highest dose activity change, negative = less growth, hits mostly inhibitors | 360,000 tested, 0.21% active | S. pombe RE007 Vpr strain, BacTiter-Glo ATP luminescence, 24 h | AID 651644, 2012; active means well fitted falling curve with a large enough effect; inconclusive means small, poorly fitted or top-dose-only effect; inactive means no such curve, though single readings can be large or run the other way; further: on the % scale 0 is the no-effect control and ±100 the full control effect; nearly all actives have a fitted effect of over 50% in size
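Fission yeast strain RE007, carrying one chromosomally integrated HIV-1 vpr copy, was seeded at OD 0.01 in PMG+AL medium with 23 nL pinned compound. After 24 h at 30 °C and 99% humidity, viability was read by BacTiter-Glo luminescence.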
Sm TGR inh: qHTS Assay for the Inhibitors of Schistosoma Mansoni Peroxiredoxins. Schistosoma mansoni thioredoxin glutathione reductase (TGR), Q962Y6. purified TGR, DTNB reduction, TNB absorbance 405 nm. Potency, µM (series often up to 114 µM), for inactives: at the top dose activity change, negative = inhibition, hits mostly inhibitors. 360,000 tested, 3% active; further: on the % scale 0 is the no-effect control and ±100 the full control effect; nearly all actives have a fitted effect of over 60% in size
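First, TGR (20 nM dispensed) and NADPH were mixed with compound. Second, a 15 min room-temperature incubation followed. Third, further NADPH and then DTNB were added to start the reaction. Finally, TNB absorbance was monitored kinetically.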
Starred values were filed as active, the others as inactive; ? = inconclusive; . = not tested or not shown; [ ] = another dose, or the depositor's remark. A selection: hits, their analogues and other compounds. The true share with any hit is near 3.3%. Unless noted, the call rests on the fitted dose curve; in most records, active means well fitted curve in the direction sought with a large enough effect; inconclusive means small, poorly fitted or top-dose-only effect, or another doubt; inactive means no such curve, though single readings can be large; an effect the other way counts as inactive or inconclusive. Potency means the concentration at half of the fitted maximal effect.

SMILES | SARS PLP yeast | Tb PYK inh | AmpC inh detg | AmpC inh no detg | RE007 growth inh | Sm TGR inh
C=CCOc1cccc(C2C(C(=O)c3ccco3)=C(O)C(=O)N2Cc2ccco2)c1 (stereo not drawn) | -5% | -3% | 0% | -38% | -2% | 32µM*
Cc1ccc(NC(=O)CSc2nnc(-c3ccco3)c(-c3ccco3)n2)cc1 | ? | ? | -16% | -41% | -2% | ?
Cc1ccc(NC(=O)CN2C(=O)CCn3nc(-c4cccn4C)cc32)c(Cl)c1 | . | -1% | 5% | . | . | -24%
CCc1ccc(C(=O)CC2(O)C(=O)N(CCc3ccccc3)c3ccc(Cl)cc32)cc1 (stereo not drawn) | . | 2% | -1% | . | . | -5%
CCOc1ccc(N2C(=O)C3C4C=CC(CC4)C3C2=O)c([N+](=O)[O-])c1 (stereo not drawn) | 4% | -8% | -11% | -8% | 4% | 50µM*
CC(C)C[C@H]1C(=O)N2CCC[C@H]2[C@]2(O)O[C@](NC(=O)[C@@H]3C=C4c5cccc6[nH]c(Br)c(c56)CC4N(C)C3)(C(C)C)C(=O)N12 (stereo partly drawn) | 4% | -1% | ? | 155% | ? | -28%
CC(C)(C)c1cc(C(C)(C)C)c(NC(=O)c2c[nH]c3ccccc3c2=O)cc1O | . | 0% | . | . | . | .
O=C(O)/C=C/C(=O)Nc1ccc2c(c1)C(=O)c1ccccc1C2=O | -3% | ? | 2% | -13% | -15% | 50µM*
CCCC(=O)NC(c1ccco1)c1cc([N+](=O)[O-])c2cccnc2c1O (stereo not drawn) | ? | -3% | -7% | -18% | -18% | 28µM*
CCOC(=O)Nc1ccc2c(c1)N(C(=O)CCN(CC)CC)c1ccccc1S2=O (stereo not drawn) | -1% | 6% | -7% | -12% | -2% | 4.5µM*
Cc1cccc(Sc2c([N+](=O)[O-])ncn2C)c1 | 5% | 0% | -1% | -20% | 0% | ?
O=C(O)c1ccccc1N/N=C/C1=C(N2CCOCC2)C(=C\c2ccccc2)/CC1 | -1% | -18% | ? | -56% | -24% | 16µM*
COc1ccc(NC(=O)CSc2nnc(Cc3cccn3C)n2-c2ccc(F)cc2)cc1OC | -6% | -19% | -14% | 135% | -7% | 45µM*
CCN(C(=O)c1sc2nc3n(c(=O)c2c1C)CCCCC3)c1ccccc1F | . | 7% | -1% | . | . | ?
Oc1ccc(/C=N/n2c3ccccc3c3ccccc32)cc1 | -33% | 5% | 0% | -28% | 32µM* | 5%
COc1ccc(N2C(=O)CC(Sc3nnc(-c4ccccc4F)n3C)C2=O)cc1 (stereo not drawn) | 0% | -9% | 10% | -10% | -25% | 2.8µM*
Cc1sc2nc(-c3cccs3)nc(N3CCCN(C)CC3)c2c1C | -3% | . | -10% | 69% | . | 45µM*
COC(=O)c1ccc(CSc2ccc3nnc(-c4ccccn4)n3n2)o1 | 12% | -5% | ? | -2% | 8% | 40µM*
CCOc1ccc2oc(=O)cc(CN3CCN(c4ccc(Cl)cc4)CC3)c2c1 | . | -12% | 22% | . | . | 0%
COc1ccc(N2C(=O)C3C4C=CC(CC4)C3C2=O)c([N+](=O)[O-])c1 (stereo not drawn) | -5% | 4% | -2% | -6% | -2% | 3%
Cc1cc(NC(=O)CSc2cn(CCNC(=O)c3ccc(Cl)cc3)c3ccccc23)no1 | ? | -1% | 3% | 10µM* | 5% | 10%
C[C@@H]1[C@H](O)[C@@H](C)C=CC=CCCC=CC=CC=CC=C[C@H](O[C@H]2O[C@@H](C)[C@H](O)[C@@H](N)[C@@H]2O)CC2O[C@](O)(C[C@@H](O)[C@H](O)CC[C@@H](O)C[C@@H](O)C[C@@H](O)CC(=O)O[C@H]1C)C[C@H](O)[C@H]2C(=O)O | . | 0% | . | . | . | .
COc1ccc(/C=C/C2=CC(C)(C)NC(=S)N2)cc1 | 1% | -10% | -6% | 8.9µM* | 5% | 2.5µM*
Cc1ccc2oc(=O)n(CCNC(=O)Nc3ccc(C)c(F)c3)c2c1 | . | -1% | 14% | . | . | 3%
CCN1/C(=C/c2ccc3ccccc3[n+]2CC)C=Cc2ccccc21 | -32% | 32µM* | -3% | 6% | 22µM* | ?
SMILES | SARS PLP yeast | Tb PYK inh | AmpC inh detg | AmpC inh no detg | RE007 growth inh | Sm TGR inh
CCCSc1nc(-n2ncc(C#N)c2N)c2c3c(sc2n1)CCC(C)C3 (stereo not drawn) | -5% | 1% | -9% | 2µM* | -11% | 2%
CC(C)c1ccc(NC(=O)c2ccc(CN3CC(=O)N4CCCCC4C3=O)cc2)cc1 (stereo not drawn) | . | -11% | 22% | . | . | -4%
Cc1noc2ncnc(N3CCN(c4ccccc4F)CC3)c12 | . | -4% | 19% | . | . | 3%
N#CC1=C2SCN(c3ccccc3)CN2C(=O)CC1c1ccccc1Cl (stereo not drawn) | 3% | ? | -13% | -43% | -11% | 22µM*
CCc1ccc(NC(=O)Cn2c(=O)n(Cc3ccco3)c(=O)c3oc4ccccc4c32)cc1 | . | -2% | 22% | . | . | 7%
CCN1C(=NCCc2c[nH]c3ccccc23)N[C@@H](c2ccccc2)[C@H](C(=O)OC)[C@H]1C | 0% | 0% | ? | -43% | -16% | 45µM*
O=C(COC(=O)CCN1C(=O)c2cccc([N+](=O)[O-])c2C1=O)NCc1ccccc1 | 1% | -1% | -16% | 2% | 2% | 79µM*
COc1ccc(-c2cn3nc(N4CCCC(C(=O)NCc5ccccc5C)C4)sc3n2)cc1 (stereo not drawn) | . | -1%[15.4 µM] | 5% | . | . | 2%
Cc1cc(C)cc(N2Cc3ccccc3C2)c1 | -5% | 1% | ? | -4% | 1% | ?
O=C1ON=C(c2ccccc2)/C1=C/c1ccco1 | 1% | -25% | -4% | -43% | 0% | 20µM*
CC1=C(C(=O)Nc2ccc(C)cc2C)C(c2ccc(C(C)C)cc2)n2nc(C(F)(F)F)nc2N1 (stereo not drawn) | . | 1% | -6% | . | . | 0%
O=C(c1cnc(N2CCCCC2)c2ccccc12)N1CCN(c2ccccc2F)CC1 | . | -6% | -5% | . | . | 0%
CCCCC(F)(F)[C@@]1(O)CC[C@H]2[C@H](CC(=O)[C@@H]2CCCCCCC(=O)O)O1 | . | 1% | . | . | . | .
Cc1ccc2nc(SCc3nc(-c4ccccc4C)no3)[nH]c2c1 | . | 4% | 5% | . | . | 1%
COC(=O)c1ccc(Cn2c(SCc3cccc(C)c3)nc3ccncc32)cc1 | . | -7% | 7% | . | . | -2%
CCOc1ccccc1NC(=O)CN1C=NS(=O)(=O)c2ccccc21 | . | -6% | 8% | . | . | 32%
Cc1nc2nc(C)c(NS(=O)(=O)c3ccc(F)cc3)c(=O)n2[nH]1 | . | -7% | 15% | . | . | 4%
